Results on 5 compounds are retold here after PubChem BioAssay.

Test [1] is described as follows: small molecules captured by biotinylated probe aFSTL3 – biochemical, small-molecule microarray, fluorescence 635/667, stem cell growth factor project, primary screen (AID 1064).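 Note: measures binding of the biotinylated anti-FSTL3 antibody to printed compounds.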 The following applies: higher = more signal.
The nature of test [2]: binders from COS7 lysate, DM2A8 probe, primary screen, torsin A project, cell lysate, small-molecule microarray, fluorescence 635/667 (AID 1065). Particulars: higher = more signal, COS7 lysate expressing mutant human TOR1A.
Test [3] can be described thus: small molecules captured by biotinylated probe aFGF2 – biochemical, small-molecule microarray, fluorescence 635/667, stem cell growth factor project, primary screen (AID 1067).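 Note: measures binding of biotinylated aFGF2 protein to printed compounds on slides; z-score merges feature fluorescence and signal-to-noise across triplicate slides.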 Particulars: higher = more signal.
Test [4] is described as follows: small molecules captured by biotinylated probe aFGF10 – biochemical, small-molecule microarray, fluorescence 635/667, stem cell growth factor project, primary screen (AID 1071).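 Note: score merges 667 nm spot intensity and signal to noise from triplicate slides.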 The following applies: higher = more signal.
Test [5] concerns the target Neurogenic locus notch homolog protein 2 (Homo sapiens) (UniProt Q04721). The test can be described thus: small molecules binding Notch2 protein – biochemical, small-molecule microarray, 635 nm fluorescence, stem cell growth factors, primary screen (AID 1073). Particulars: higher = more signal.
For test [6], the target named is Pro-neuregulin-1, membrane-bound isoform (Homo sapiens) (UniProt Q02297). Put plainly: small molecules binding neuregulin-1 protein – biochemical, small-molecule microarray, fluorescence 635/667, psychiatric disease protein project, primary screen (AID 1075).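 Note: score combines 667 nm spot fluorescence with signal to noise.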 Particulars: NRG1 binding, 635 nm fluorescence, higher = more signal.
Test [7] concerns Neuregulin-1 EGF-like domain. The test can be described thus: small molecules binding NRG1 EGF domain – biochemical, small-molecule microarray, 635 nm fluorescence, primary screen (AID 1081).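 Note: binding of the protein to compounds printed on small-molecule microarray slides.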 The following applies: higher = more signal.
Test [8] can be described thus: FRG1 expression reporter modulators in myotubes – cell-based, C2C12 myotubes, firefly/Renilla luciferase, luminescence, FRG1 inhibition for FSHD, primary screen (AID 1084). Particulars: FRG1 promoter luciferase, higher = more signal, called active from +8 up or from −8 down.
The nature of test [9]: small molecules captured by biotinylated probe aFST – biochemical, small-molecule microarray, fluorescence 635/667, stem cell growth factor project, primary screen (AID 1086).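 Note: score merges 667 nm fluorescence with signal-to-noise of each printed compound spot.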 The following applies: higher = more signal.
Test [10] is described as follows: binders of probe aHhip on microarray, primary screen, stem cell growth factor project, biochemical, small-molecule microarray, fluorescence 635/667 (AID 1087).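 Note: score merges spot fluorescence at 667nm with spot signal to noise ratio.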 Particulars: higher = more signal.
The test system of test [11] is PRMT1 (protein arginine N-methyltransferase 1). The test can be described thus: small molecules binding arginine methyltransferase PRMT1 – biochemical, small-molecule microarray, 635 nm fluorescence, primary screen (AID 1088).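 Note: binding of Prmt1 protein to compounds spotted on small-molecule microarray slides.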 Particulars: higher = more signal.
A short description of test [12]: growth effects on S. cerevisiae YJM789 – YJM789 clinical isolate, OD600, 24 h, basal, primary screen (AID 1089).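 Note: growth of clinical yeast isolate S. cerevisiae YJM 789 seeded 1000 cells per well; test concentration not given here.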 The following applies: higher = more signal, called active from +8 up or from −8 down.
Test [13] is described as follows: S. pombe growth modifiers, basal conditions – strain 972, OD600, 24 h, no modulator, primary screen (AID 1090).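 Note: basal condition with compound alone and no growth modifier present; test concentration not given here.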 Particulars: S. pombe 972 growth, higher = more signal, called active from +8 up or from −8 down.
Test [14] in a line: budding yeast growth modifiers under rapamycin – strain BY4716, OD600, 96 h, primary screen (AID 1091). Note: test concentration not given here. Particulars: S. cerevisiae BY4716 + rapamycin, higher = more signal, called active from +8 up or from −8 down.
The target of test [15] is Torsin-1A-interacting protein 2 (Homo sapiens) (UniProt Q8NFQ8). Put plainly: small molecules binding lysate-expressed LULL1 – cell lysate, human LULL1 lysate, 635/667 nm fluorescence, primary screen (AID 1092).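 Note: probe is lysate of COS7 cells overexpressing human LULL1; score merges per-feature 667 nm fluorescence with signal-to-noise.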 Particulars: small-molecule microarray, hLULL1 lysate binding, 635 nm fluorescence; higher = more signal.
Test [16] is described as follows: optical density change of DRC41 E. coli – strain DRC41, OD650, 24 h, E. coli filamentation project, primary screen (AID 1093).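 Note: MC1000 strain lacking acrAB efflux and sulA so SOS filamentation is blocked; test concentration not given here.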 The following applies: E. coli DRC41 growth, higher = more signal, called active from +8 up or from −8 down.
Test [17] is described as follows: probe aLefty2 binding to arrayed compounds – biochemical, biotinylated probe, 635/667 nm fluorescence, primary screen (AID 1094).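 Note: score merges spot fluorescence near 667 nm with spot signal-to-noise ratio.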 Particulars: small-molecule microarray, higher = more signal.
Test [18] deals with Noggin (protein binding on small-molecule microarray). Put plainly: small molecules binding Noggin protein – biochemical, 635/667 nm fluorescence, primary screen (AID 1095).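 Note: score merges 667 nm feature fluorescence with signal to noise over triplicate slides.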 The following applies: 635 nm fluorescence, higher = more signal.
In test [19] the target is Neurogenic locus notch homolog protein 3 (Homo sapiens) (UniProt Q9UM47). The test can be described thus: small molecules binding NOTCH3 protein – biochemical, 635/667 nm fluorescence, primary screen (AID 1096). Particulars: small-molecule microarray, 635 nm fluorescence, higher = more signal.
Test [20] in a line: probe aEGFR binding to arrayed compounds – biochemical, biotinylated probe, 635/667 nm fluorescence, primary screen (AID 1097).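 Note: probe is a biotinylated anti-EGFR antibody binding compounds printed on slides; score combines fluorescence near 667 nm and signal to noise of each spot.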 Particulars: small-molecule microarray, higher = more signal.

Each structure is given as a SMILES string. Activity calls are given as the source filed them.

Chain of Neurogenic locus notch homolog protein 3 (Homo sapiens) (Q9UM47 whole entry, looked up): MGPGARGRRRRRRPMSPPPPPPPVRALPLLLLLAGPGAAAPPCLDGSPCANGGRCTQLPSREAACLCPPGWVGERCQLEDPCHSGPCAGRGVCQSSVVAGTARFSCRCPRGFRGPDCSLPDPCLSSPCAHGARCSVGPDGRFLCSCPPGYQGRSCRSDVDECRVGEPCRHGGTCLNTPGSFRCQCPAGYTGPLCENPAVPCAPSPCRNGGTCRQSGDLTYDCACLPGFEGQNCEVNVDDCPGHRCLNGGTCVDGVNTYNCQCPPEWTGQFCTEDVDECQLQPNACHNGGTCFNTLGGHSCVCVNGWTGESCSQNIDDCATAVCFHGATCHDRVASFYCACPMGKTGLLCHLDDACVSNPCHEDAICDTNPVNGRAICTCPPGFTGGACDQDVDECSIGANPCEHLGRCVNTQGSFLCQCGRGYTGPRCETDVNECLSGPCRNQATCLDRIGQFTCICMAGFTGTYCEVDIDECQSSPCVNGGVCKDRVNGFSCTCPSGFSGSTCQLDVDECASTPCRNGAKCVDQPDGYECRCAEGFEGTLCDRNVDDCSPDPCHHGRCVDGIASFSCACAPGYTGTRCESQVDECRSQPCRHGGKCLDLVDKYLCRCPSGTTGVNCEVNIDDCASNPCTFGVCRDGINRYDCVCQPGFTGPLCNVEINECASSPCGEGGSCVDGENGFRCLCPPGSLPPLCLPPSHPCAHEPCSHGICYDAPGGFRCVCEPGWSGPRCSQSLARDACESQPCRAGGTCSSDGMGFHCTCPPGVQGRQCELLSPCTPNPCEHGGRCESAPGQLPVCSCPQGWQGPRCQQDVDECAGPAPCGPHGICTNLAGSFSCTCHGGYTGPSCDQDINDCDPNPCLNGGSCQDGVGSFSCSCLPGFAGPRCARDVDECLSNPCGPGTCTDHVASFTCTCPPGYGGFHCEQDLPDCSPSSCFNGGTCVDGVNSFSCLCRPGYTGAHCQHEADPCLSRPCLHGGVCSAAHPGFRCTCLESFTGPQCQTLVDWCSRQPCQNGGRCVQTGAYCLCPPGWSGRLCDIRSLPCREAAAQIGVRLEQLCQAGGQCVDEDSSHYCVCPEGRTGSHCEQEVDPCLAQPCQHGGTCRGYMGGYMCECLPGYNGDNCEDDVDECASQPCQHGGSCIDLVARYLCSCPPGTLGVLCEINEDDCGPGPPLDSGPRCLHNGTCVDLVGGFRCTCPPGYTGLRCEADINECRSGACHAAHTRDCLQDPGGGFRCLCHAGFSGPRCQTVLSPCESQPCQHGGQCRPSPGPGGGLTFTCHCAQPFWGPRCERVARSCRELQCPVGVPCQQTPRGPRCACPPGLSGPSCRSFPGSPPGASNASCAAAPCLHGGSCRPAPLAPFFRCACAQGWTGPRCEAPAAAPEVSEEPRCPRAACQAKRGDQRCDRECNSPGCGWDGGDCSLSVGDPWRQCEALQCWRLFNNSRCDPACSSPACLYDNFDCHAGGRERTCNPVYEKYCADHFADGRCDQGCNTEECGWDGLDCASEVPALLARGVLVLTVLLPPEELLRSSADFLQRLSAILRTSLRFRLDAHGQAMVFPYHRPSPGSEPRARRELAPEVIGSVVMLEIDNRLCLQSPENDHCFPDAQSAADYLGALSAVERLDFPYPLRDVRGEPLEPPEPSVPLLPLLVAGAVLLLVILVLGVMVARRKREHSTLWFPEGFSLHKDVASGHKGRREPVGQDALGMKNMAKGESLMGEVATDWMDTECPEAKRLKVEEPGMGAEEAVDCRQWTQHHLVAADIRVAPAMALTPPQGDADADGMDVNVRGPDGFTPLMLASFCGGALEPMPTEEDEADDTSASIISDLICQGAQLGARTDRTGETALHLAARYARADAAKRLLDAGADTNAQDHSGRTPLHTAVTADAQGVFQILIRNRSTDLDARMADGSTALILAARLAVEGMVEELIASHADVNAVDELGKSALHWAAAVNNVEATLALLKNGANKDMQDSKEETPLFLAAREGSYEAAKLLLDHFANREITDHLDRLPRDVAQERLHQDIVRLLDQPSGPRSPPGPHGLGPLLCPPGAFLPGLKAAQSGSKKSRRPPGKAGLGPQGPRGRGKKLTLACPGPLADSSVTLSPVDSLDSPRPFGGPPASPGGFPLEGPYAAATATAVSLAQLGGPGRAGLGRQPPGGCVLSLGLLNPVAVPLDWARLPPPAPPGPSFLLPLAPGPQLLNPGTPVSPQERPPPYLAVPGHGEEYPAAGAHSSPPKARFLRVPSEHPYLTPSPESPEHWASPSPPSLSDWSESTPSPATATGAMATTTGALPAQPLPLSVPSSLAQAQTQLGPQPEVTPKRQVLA
Chain of Neurogenic locus notch homolog protein 2 (Homo sapiens) (Q04721 whole entry, looked up, canonical isoform): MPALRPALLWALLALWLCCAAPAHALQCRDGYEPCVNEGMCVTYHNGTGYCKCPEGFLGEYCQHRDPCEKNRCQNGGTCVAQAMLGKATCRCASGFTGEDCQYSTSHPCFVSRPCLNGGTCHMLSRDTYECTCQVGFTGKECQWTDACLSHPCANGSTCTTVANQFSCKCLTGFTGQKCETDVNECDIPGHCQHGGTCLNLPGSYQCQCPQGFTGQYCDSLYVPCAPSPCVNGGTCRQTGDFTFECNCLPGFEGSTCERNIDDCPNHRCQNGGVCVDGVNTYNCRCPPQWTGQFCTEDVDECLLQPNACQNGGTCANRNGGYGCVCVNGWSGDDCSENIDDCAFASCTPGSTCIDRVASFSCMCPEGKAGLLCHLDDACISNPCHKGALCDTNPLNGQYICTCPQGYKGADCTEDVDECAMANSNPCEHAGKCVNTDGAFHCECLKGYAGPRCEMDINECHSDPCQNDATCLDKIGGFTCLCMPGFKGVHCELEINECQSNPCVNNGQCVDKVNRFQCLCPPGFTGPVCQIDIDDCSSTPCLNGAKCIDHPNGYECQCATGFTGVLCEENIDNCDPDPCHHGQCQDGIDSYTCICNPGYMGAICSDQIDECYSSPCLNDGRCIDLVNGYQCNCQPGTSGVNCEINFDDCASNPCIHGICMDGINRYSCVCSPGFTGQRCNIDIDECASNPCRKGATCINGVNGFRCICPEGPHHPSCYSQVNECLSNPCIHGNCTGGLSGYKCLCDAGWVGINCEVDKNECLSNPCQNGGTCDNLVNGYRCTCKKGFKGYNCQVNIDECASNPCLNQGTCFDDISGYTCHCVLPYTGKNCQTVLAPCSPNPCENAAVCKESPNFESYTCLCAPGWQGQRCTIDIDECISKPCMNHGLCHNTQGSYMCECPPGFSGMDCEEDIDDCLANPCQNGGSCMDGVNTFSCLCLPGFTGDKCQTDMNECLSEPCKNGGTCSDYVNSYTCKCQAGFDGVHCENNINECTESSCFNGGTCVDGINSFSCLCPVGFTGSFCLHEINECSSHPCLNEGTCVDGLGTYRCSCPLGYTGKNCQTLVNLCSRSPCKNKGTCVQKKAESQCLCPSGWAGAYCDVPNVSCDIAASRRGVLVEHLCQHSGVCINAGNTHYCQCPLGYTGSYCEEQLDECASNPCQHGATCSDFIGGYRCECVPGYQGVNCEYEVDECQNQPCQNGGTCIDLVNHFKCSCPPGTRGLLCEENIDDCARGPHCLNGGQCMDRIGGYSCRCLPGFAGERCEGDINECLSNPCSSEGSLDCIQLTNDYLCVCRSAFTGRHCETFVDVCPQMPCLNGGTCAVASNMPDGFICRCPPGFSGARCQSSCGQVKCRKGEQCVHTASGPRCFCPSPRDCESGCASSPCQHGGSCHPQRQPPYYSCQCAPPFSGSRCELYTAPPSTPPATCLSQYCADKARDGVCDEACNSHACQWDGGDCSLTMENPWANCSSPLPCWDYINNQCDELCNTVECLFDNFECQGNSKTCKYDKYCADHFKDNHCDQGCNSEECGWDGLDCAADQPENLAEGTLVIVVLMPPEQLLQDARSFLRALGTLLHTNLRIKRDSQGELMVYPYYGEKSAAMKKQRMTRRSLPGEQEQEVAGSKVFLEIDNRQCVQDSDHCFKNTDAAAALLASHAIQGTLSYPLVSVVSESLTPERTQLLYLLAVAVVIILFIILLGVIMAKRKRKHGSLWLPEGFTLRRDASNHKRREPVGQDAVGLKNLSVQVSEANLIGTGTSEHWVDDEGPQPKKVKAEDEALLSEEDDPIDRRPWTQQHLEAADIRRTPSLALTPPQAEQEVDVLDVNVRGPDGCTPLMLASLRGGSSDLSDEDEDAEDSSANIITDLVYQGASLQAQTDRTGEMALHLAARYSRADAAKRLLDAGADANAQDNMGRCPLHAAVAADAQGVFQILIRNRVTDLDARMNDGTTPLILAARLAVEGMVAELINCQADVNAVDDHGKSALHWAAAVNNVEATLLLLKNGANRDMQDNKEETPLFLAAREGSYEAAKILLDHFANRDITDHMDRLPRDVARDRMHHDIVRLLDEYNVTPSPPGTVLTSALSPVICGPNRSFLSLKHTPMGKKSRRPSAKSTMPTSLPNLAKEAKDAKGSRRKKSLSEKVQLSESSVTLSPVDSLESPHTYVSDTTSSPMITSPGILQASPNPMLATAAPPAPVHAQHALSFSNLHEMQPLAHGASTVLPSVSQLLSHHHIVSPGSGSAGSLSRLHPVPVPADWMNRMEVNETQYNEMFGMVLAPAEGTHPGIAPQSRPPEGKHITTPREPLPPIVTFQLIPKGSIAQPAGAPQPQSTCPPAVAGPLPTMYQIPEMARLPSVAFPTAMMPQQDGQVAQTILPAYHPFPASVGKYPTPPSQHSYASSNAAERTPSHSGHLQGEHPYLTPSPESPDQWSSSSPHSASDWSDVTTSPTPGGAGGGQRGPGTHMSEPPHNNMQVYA

On to `[N-]=[N+]=NCc1ccccc1[C@H]1OC(c2ccc(OCCCO)cc2)=N[C@@]1(CCS(=O)(=O)c1ccccc1)C(=O)NCc1ccccc1`, for which the composite z-score in test [1] turned out to be 0.174; in test [2] it was 0.447; in test [3] it was 0.138; in test [4], 0.914; in test [5] it was 1.53; in [6], 1.33. Also, the composite z-score turned out to be 1.24 in test [7]; 0.981 in test [9]; 1.05 in [10]; 1.55 in [11]; 3.11 in test [15]; 0.455 in test [17]. Further, the composite z-score in test [18] worked out at 0.605; in [19], 1.13; in test [20] it was 0.706. The z-score is -1.68 (inactive) in test [8]; 1.47 (inactive) in test [12]; 0.431 (inactive) in test [13]; 4.54 (inactive) in test [14]; 1.28 (inactive) in [16].
Regarding `CCCCCN1CC=CC23O[C@@H]4C=CCOC(=O)[C@@H]4[C@H]2C(=O)N(CCO)[C@@H]3C1=O` (stereo not given in full), the composite z-score is 0.388 in [1]; 0.483 in test [2]; -0.177 in test [3]; 0.162 in [4]; -1.27 in test [5]; 1.6 in test [6]. Besides, the composite z-score in test [7] is 1.48; in [9], -0.455; in test [10], -0.199; in [11], 0.487; in test [15], 2.35; in test [17], -0.244. Moreover, the composite z-score in test [18] is -1.25; in [19], -0.195; in test [20], -0.235. The z-score in test [8] was -0.0097 (inactive); in test [12], 0.15 (inactive); in test [13], -0.178 (inactive); in test [14], -0.175 (inactive); in [16], -0.229 (inactive).
Consider `C=C(COC)/C(=C/C[C@H](OC(C)=O)c1cccc(OCCO)c1)c1cnc2ccccc2c1`, for which the composite z-score in [1] was -0.194; in test [2], 0.569; in test [3] it was -0.0325; in test [4], 1.05; in [5], 1.26; in test [6] it was 0.743. Besides, the composite z-score was 1.11 in test [7]; 0.654 in [9]; 0.107 in [10]; 1.53 in [11]; 2.18 in test [15]; -0.0415 in [17]. Besides, the composite z-score in [18] is 1.64; in [19] it was 1.04; in test [20] it was -0.0267. The z-score is 1.46 (inactive) in test [8]; 1.25 (inactive) in test [12]; -0.0332 (inactive) in test [13]; 1.03 (inactive) in test [14]; -0.094 (inactive) in [16].
In the case of `C[C@]1(C(=O)NCC(F)(F)F)c2ccccc2C(=O)N(Cc2ccccc2)[C@H]1c1ccc(CO)cc1`, the composite z-score in test [1] is 0.472; in test [2] it was -1.34; in test [3] it was -0.167; in test [4], -0.358; in test [5], -1.52; in [6] it was 0.794. In addition, the composite z-score was 0.711 in [7]; -0.0961 in test [9]; -0.0003 in test [10]; -0.604 in test [11]; 1.57 in test [15]; -0.0478 in [17]. Moreover, the composite z-score in test [18] was -1.45; in test [19] it was -1.21; in test [20], -0.162. In addition, the z-score was -1.48 (inactive) in test [8]; 0.724 (inactive) in [12]; 0.645 (inactive) in test [13]; -0.0993 (inactive) in test [14]; 0.855 (inactive) in test [16].
With `C#C[C@@H](CC)O[Si](C#CCCCC#N)(C(C)C)C(C)C`, the composite z-score in test [1] is 0.0465; in test [2], 0.934; in test [3], -0.0891; in [4], -0.146; in [5], -0.604; in [6], 0.873. The composite z-score in test [7] is 0.74; in [9], -0.241; in test [10], -0.236; in test [11] it was 1.12; in [15], 2.2; in [17] it was -0.0257. Further, the composite z-score in test [18] is -0.298; in [19], 0.398; in [20], -0.128. The z-score in test [8] is -0.0405 (inactive); in test [12], -13.2 (active); in test [13], -20.1 (active); in test [14] it was -3.15 (inactive); in test [16], 0.619 (inactive).
